In PubChem BioAssay (NCI):
The panel holds about 83,000 compounds, 20% with a hit somewhere; the sample as a whole holds those more often.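 Plates (96-well) were seeded with cells, treated with compound at one concentration, and incubated for 48 hours before percent growth was determined.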 Activity calls are given as the source filed them.

These compounds were tested on HCT-116 colon (assay: NCI-60 one-dose screen, 48 h (100 = growth as untreated, 0 = no growth, -100 = all killed)). Conditions: 10 µM unless noted.
Procedure: Growth inhibition of the HCT-116 human tumor cell line is measured as a screen for anti-cancer activity. Cells are grown in 96 well plates and exposed to the test compound for 48 hours. Compounds are tested at a single concentration, which is 10^-5 M for most compounds. The reported endpoint is percent growth (GI% or GIPRCNT), where numbers from 0 - 100% represent growth inhibition, and numbers from -100% - 0 represent cell death. For example, a value of 40 represents 60% growth inhibition. A value of 0 means no net growth occurred over the course of the experiment. A value of -40 indicates 40% of cells at the beginning of the experiment died by the end of the experiment. A value of -100 means all cells are dead at the end of the experiment.
NCI-60 Human Tumor Cell Lines Screen was performed using the standard one-dose NCI protocol, which is described in more detail at https://dtp.cancer.gov/discovery_development/nci-60/default.htm.
Compounds with GIPRCNT values below 10 were considered active. Activity score was based on GIPRCNT using the following formula: […]
Score is 0 for GIPRCNT values of 100 or above, 50 for GIPRCNT values of 0, and 100 for GIPRCNT values of -100.
For `C[C@@H]1O[C@@H](O[C@H]2CC[C@@]3(C)[C@H](CCC4[C@@H]3C(O)C[C@]3(C)[C@@H](c5ccc(=O)oc5)CC[C@]43O)C2)[C@H](O)[C@H](O)[C@H]1O` (stereo not given in full), the growth was -79.9% (active). `C=CCC1(CC)C(=O)NC(=S)NC1=O` was tested, and the growth was 108% (inactive). For `Cc1ccc(C[As+](c2ccccc2)(c2ccccc2)c2ccccc2)cc1`, the growth was 2.52% (active). In the case of `O=[N+]([O-])c1cccc([As]=[As]c2cccc([N+](=O)[O-])c2)c1` (stereo not given), the growth is reported as -89.3% (active). With `CCC(C)/C=C(C)/C=C/C(=O)c1c(O)c(-c2ccc(O)cc2)c[nH]c1=O` (stereo not given) the growth was 39% (inactive). For `Cc1cc([N+](=O)[O-])c(Cl)cc1NS(=O)(=O)c1ccccc1`, the growth was 87.3% (inactive). For `Clc1ccc(SSC(Cl)(Cl)Cl)cc1`, the growth was 101% (inactive). With `COC(=O)C(=[N+]=[N-])C(=O)OC` the growth was 94.2% (inactive). `CN1CCN(C(=O)COc2ccc(/C=C3\CC4C5CC=C6CC(Cl)CCC6(C)C5CCC4(C)C3=O)cc2)CC1` (stereo not given) was tested, and the growth was 34.6% (inactive). In the case of `COc1cc2c(cc1OC)CN(C)C(C)C2` (stereo not given), the growth is reported as 105% (inactive). For `CC12CCC3C(CC=C4CC(O)CCC43C)C1C/C(=C\N1CCOCC1)C2=O` (stereo not given), the growth was 101% (inactive). For `CC(C)OC(=S)[S-].[Au+].c1ccc([PH+](c2ccccc2)c2ccccc2)cc1`, the growth was 13.9% (inactive). `CC1(C)CC(=O)CC(C)(C)N1N=O` was tested, and the growth was 96.3% (inactive). In the case of `Cc1cc(NC(=O)CCc2ccc(N3C(N)=NC(N)=NC3(C)C)cc2)ccc1S(=O)(=O)F`, the growth is reported as 18.3% (inactive). `COc1cc(C2CC(=O)Nc3nc(N)[se]c32)cc(OC)c1OC` (stereo not given) was tested, and the growth was 74.9% (inactive). With `CC1COC(=O)C1` (stereo not given) the growth was 102% (inactive). With `CCOC(=O)/C=C(\C)Nc1ccc(N/C(C)=C/C(=O)OCC)c2c1Oc1ccccc1O2` the growth was 105% (inactive). In the case of `COc1ccc(C(c2ccc(OC)cc2)C(Cl)(Cl)Cl)cc1`, the growth is reported as 61.8% (inactive). `O=C(C(=O)N1CCCC1)c1cn(CCCCCn2cc(C(=O)C(=O)N3CCCC3)c3ccccc32)c2ccccc12` was tested, and the growth was 94.1% (inactive). In the case of `Cc1cc(CCl)c(C)cc1CCl`, the growth is reported as 50.9% (inactive). In the case of `CNC(=O)Oc1ccccc1-c1ccccc1`, the growth is reported as 99% (inactive). `CC(=O)N(C)C1=Nc2ccc(Cl)cc2C(c2ccccc2)=[N+]([O-])C1` was tested, and the growth was 99.3% (inactive). `O=C1C=CC(=O)C2C1C1(Cl)C(Cl)=C(Cl)C2(Cl)C1(Cl)Cl` (stereo not given) was tested, and the growth was 36.3% (inactive). `ClCCN(CCCl)c1nc(Cl)c(C2CC(c3ccc(Cl)cc3)=NN2c2cc(Cl)cc(Cl)c2)s1` (stereo not given) was tested, and the growth was 85.8% (inactive). For `CCC(C)(C)O`, the growth was 111% (inactive). With `Cn1cnnc1[S-].[Au+].c1ccc([PH+](c2ccccc2)c2ccccc2)cc1` the growth was 3.71% (active). With `O=C(CF)N(O)c1ccc(/C=C/c2ccccc2)cc1` the growth was 11.5% (inactive). In the case of `CCC[CH2][Sn]1([CH2]CCC)[O]C(=O)c2cccc([N+](=O)[O-])c2C(=O)[O]1`, the growth is reported as -100% (active). For `[Br][Pb]([c]1ccccc1)([c]1ccccc1)[c]1ccccc1`, the growth was -100% (active). For `O=C(NCCNC(=O)c1ccc([As](O)O)cc1)c1ccc([As](O)O)cc1`, the growth was 101% (inactive). With `O=C(CCl)NCNC(=O)CCl` the growth was 92.1% (inactive). `Oc1ccc2c3c1O[C@H]1c4[nH]c5ccccc5c4C[C@@]4(O)C(C2)N(CC2CC2)CC[C@]314` was tested, and the growth was 89.8% (inactive). In the case of `CCOCC1(CCc2ccccc2)C(=O)NC(=S)NC1=O`, the growth is reported as 101% (inactive). In the case of `CC(=O)O[C@H]1CCC2C3CCC4=C/C(=N/O)CCC4(C)C3CCC21C` (stereo not given in full), the growth is reported as 75.3% (inactive). With `O=C(CCF)c1ccc(O)cc1` the growth was 103% (inactive). With `CC(/C=N/N=C(N)N)=N/N=C(N)N` the growth was 83.9% (inactive). `C=CC(O)CN1CC1CC` (stereo not given) was tested, and the growth was 104% (inactive). For `ClCCN(CCCl)c1ccc(C=NCCc2c[nH]c3ccccc23)cc1`, the growth was 79% (inactive). For `CNC(=O)O/N=C(/C)c1ccc(Cl)cc1`, the growth was 99.9% (inactive). In the case of `C/C(=C\c1cc(C(F)(F)F)n(-c2ccc(N)cc2)n1)[C@@H]1C[C@@H]2O[C@]2(C)CCC[C@H](C)[C@H](O)[C@@H](C)C(=O)C(C)(C)[C@@H](O)CC(=O)O1`, the growth is reported as 5.82% (active).
